VP16 counter – VP16 counterscreen qHTS for inhibitors of ROR gamma transcriptional activity. Drosophila S2 Gal4-VP16 UAS-luciferase, luminescence, 20 h. 3.5% of 310,000 active. Potency, µM (doses to about 53.6 µM), usual class: inhibitors;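 note: Gal4-VP16 expression switched on by copper sulfate through the metallothionein promoter; nearly all actives have a fitted effect of over 50% in size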
TDP1 cell CPT – qHTS for Inhibitors of human tyrosyl-DNA phosphodiesterase 1 (TDP1): qHTS in cells in presence of CPT; chicken DT40 Tdp1-/-;hTDP1 cells + 20 nM CPT, ATP luminescence, 48 h; Potency, µM (doses to about 46.2 µM), most hits filed as inhibitors; 12% of 420,000 active; note: nearly all actives have a fitted effect of over 55% in size
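Cell growth measured by CellTiter-Glo luminescence after a minimum 48 h, 37 C compound exposure with 20 nM CPT in Tdp1-knockout DT40 cells stably expressing hTDP1, seeded 400/well; qHTS titration format.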
ELG1 DNA repair – qHTS screen for small molecules that inhibit ELG1-dependent DNA repair in human embryonic kidney (HEK293T) cells expressing luciferase-tagged ELG1; HEK293T ELG1-luciferase reporter, luminescence, 16 h; DNA damage induced by 5-fluorouridine; AID 504467, 2011; Potency, µM (series often up to 46.1 µM), hits mostly inhibitors; 2.3% of 330,000 active; note: nearly all actives have a fitted effect of over 55% in size
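Luminescence from the luciferase reporter, measured 30 min after ONE-Glo reagent at room temperature, was the read-out. Beforehand, 2,000 cells per well were exposed for 16 hr at 37 °C to 5-fluorouridine together with compound or vehicle.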
DT40 TDP1 no CPT – qHTS for Inhibitors of human tyrosyl-DNA phosphodiesterase 1 (TDP1): qHTS in cells in absence of CPT; DT40 Tdp1-/- hTDP1 cells, no CPT, ATP luminescence, 48 h; Potency, µM (titrated, usually from 46.2 µM), most hits filed as inhibitors; 15% of 420,000 active; AID 686978, 2013; note: nearly all actives have a fitted effect of over 55% in size
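Readout: luminescence from CellTiter-Glo after 30 min in the dark at RT. Cells: DT40 Tdp1-/- with stable hTDP1, 400/well. Exposure: compounds alone, ≥48 hr, 37 °C.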
IL-1B inflam inh – qHTS for Inhibitors of Inflammasome Signaling: IL-1-beta AlphaLISA Primary Screen; AID 743279, 2014; 4.7% of 360,000 active; activity change, % at 57.5 µM; THP-1 LPS/ATP IL-1B secretion, AlphaLISA, 16 h; active compounds read low; in the data active = activity change below about -50%; inconclusive = mostly about -30% to -49%
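Secreted IL-1B measured by AlphaLISA bead assay after 16 h compound exposure of THP-1 cells; compounds (final up to 57.5 uM) added 1 h before LPS (250 ng/mL) and ATP (1.25 mM) stimulation; lower signal means less secretion.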
RORgamma inh – qHTS for inhibitors of ROR gamma transcriptional activity | Drosophila S2 Gal4-RORgamma UAS-luciferase reporter, 20 h | Potency, µM (titrated, usually from 53.6 µM), usual class: inhibitors | 5.4% of 310,000 active; note: nearly all actives have a fitted effect of over 60% in size
Target sequence (P51450 whole entry, looked up, the tested form may be a part): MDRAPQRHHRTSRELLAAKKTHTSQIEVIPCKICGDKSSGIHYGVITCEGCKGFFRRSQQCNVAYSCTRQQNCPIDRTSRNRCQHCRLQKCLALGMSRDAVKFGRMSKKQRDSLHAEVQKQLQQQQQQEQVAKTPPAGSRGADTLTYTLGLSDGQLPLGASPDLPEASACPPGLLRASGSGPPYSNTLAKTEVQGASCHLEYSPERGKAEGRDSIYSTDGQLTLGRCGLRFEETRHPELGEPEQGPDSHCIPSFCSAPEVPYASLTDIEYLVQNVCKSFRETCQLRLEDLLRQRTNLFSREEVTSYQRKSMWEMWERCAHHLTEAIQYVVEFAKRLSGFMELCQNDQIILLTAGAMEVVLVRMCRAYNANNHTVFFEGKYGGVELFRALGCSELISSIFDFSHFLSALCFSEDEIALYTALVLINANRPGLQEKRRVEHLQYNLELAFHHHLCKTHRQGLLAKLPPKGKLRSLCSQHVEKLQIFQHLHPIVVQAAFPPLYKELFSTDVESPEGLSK
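Luciferase reporter read in Schneider cells carrying Gal4-RORγ (mouse) and UAS-Photinus luciferase; cells given compound 1 h before 700 uM copper sulfate induction, then incubated 20 h at ambient temperature.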
A number is an active result; [ ] = another dose, or the depositor's remark. Most compounds without a hit are left out; they make up all but 21% or so of the library. Unless noted, calls come from the whole dose curve; as a rule, active = well fitted curve in the direction sought with a large enough effect; inconclusive = small, poorly fitted or top-dose-only effect, or another doubt; inactive = no such curve, though single readings can be large; an effect the other way counts as inactive or inconclusive.

COc1ccc(N2C(=O)/C(=C/c3cccs3)C(=O)NC2=S)cc1 was read as VP16 counter inactive, TDP1 cell CPT 5.17µM, ELG1 DNA repair inactive, DT40 TDP1 no CPT 3.66µM, IL-1B inflam inh inactive and RORgamma inh inactive.
For COc1ccc(C(=O)Cn2c(NCCCl)nc3ccccc32)cc1 the results were VP16 counter inactive, TDP1 cell CPT 20.6µM, ELG1 DNA repair inactive, DT40 TDP1 no CPT inactive, IL-1B inflam inh inactive and RORgamma inh inactive.
Screening [S]=[Sb](=[S])[S][Sb](=[S])=[S] returned TDP1 cell CPT inactive and DT40 TDP1 no CPT inactive.
Screening COC(=O)C1=CO[C@@H](C)[C@@H]2CN(CCc3c[nH]c4ccccc34)CC[C@H]12 returned TDP1 cell CPT inconclusive, DT40 TDP1 no CPT inconclusive and IL-1B inflam inh inactive.
Screening CC(=O)NCC(N)C(=O)c1ccc(C)cc1 (stereo unspecified) returned TDP1 cell CPT inconclusive and DT40 TDP1 no CPT 15.8µM.
C[C@H](CO)N1C[C@H](C)[C@H](CN(C)C(=O)Nc2cccc3ccccc23)Oc2c(NC(=O)c3ccc(-c4nccs4)cc3)cccc2C1=O was read as TDP1 cell CPT inconclusive, ELG1 DNA repair inactive, DT40 TDP1 no CPT inconclusive and IL-1B inflam inh inactive.
For CCOC(=O)[C@]12Cc3cc(C)ccc3[C@H]1N(C1CCCCC1)C(=O)c1cc(OC)ccc12 the results were TDP1 cell CPT 1.16µM, DT40 TDP1 no CPT 1.03µM and IL-1B inflam inh -110.7.
`COP(=O)(OC)[C@@H](O)C(Cl)(Cl)Cl` gave VP16 counter inactive and RORgamma inh inactive.
COc1ccc(OC(=O)N(C)C[C@@H]2OCc3cnnn3CCCC(=O)N([C@@H](C)CO)C[C@@H]2C)cc1 was read as TDP1 cell CPT inactive, DT40 TDP1 no CPT inactive and IL-1B inflam inh inactive.
Screening CCN1CCN(c2nc3ccccc3s2)CC1 returned VP16 counter inactive, TDP1 cell CPT inactive, ELG1 DNA repair inconclusive, DT40 TDP1 no CPT inactive, IL-1B inflam inh inactive and RORgamma inh inactive.
`C[N+]1([O-])[C@@H]2CC(OC(=O)[C@@H](CO)c3ccccc3)C[C@@H]1[C@H]1O[C@H]12` (stereo partly specified) gave VP16 counter inactive and RORgamma inh inactive[10 µM].
Cc1cc(/C=C/c2cccc3sc(C)[n+](CCCCI)c23)ccc1N(CCCl)CCCl was read as TDP1 cell CPT 2µM and DT40 TDP1 no CPT 1.58µM.
Screening CCCNS(=O)(=O)c1ccc(OCC(=O)N2CCN(Cc3ccc4c(c3)OCO4)CC2)cc1 returned TDP1 cell CPT inconclusive, ELG1 DNA repair inconclusive, DT40 TDP1 no CPT 11.6µM, IL-1B inflam inh inactive and RORgamma inh inactive[0.365 µM].
Screening COC(=O)C1=C(c2cccc(C#N)c2)C[C@@H]2CC[C@H]1N2C(=O)N1CCOCC1 returned TDP1 cell CPT inactive, ELG1 DNA repair inconclusive, DT40 TDP1 no CPT inconclusive and IL-1B inflam inh inactive.
`CCCCNC(=O)c1c(N)n(Cc2ccc3c(c2)OCO3)c2nc3ccccc3nc12` gave VP16 counter inconclusive, TDP1 cell CPT 29.1µM, ELG1 DNA repair inactive, DT40 TDP1 no CPT inconclusive, IL-1B inflam inh inactive and RORgamma inh inactive.
For COC(=O)C1=C(c2cccc(Cl)c2)C[C@@H]2CC[C@H]1N2C(=O)N1CCCC1 the results were TDP1 cell CPT 8.2µM, ELG1 DNA repair inactive, DT40 TDP1 no CPT 7.31µM and IL-1B inflam inh inactive.
COc1ccccc1OC(C)C(=O)N1CCC(Cc2ccccc2)CC1 (stereo unspecified) was read as VP16 counter inactive, TDP1 cell CPT 16.4µM, ELG1 DNA repair inactive, DT40 TDP1 no CPT inconclusive, IL-1B inflam inh -72.4 and RORgamma inh inactive.
Cn1c(O)c(C=NCc2cccs2)c(=O)n(C)c1=O was read as VP16 counter inactive, TDP1 cell CPT inconclusive, ELG1 DNA repair inactive, DT40 TDP1 no CPT inactive, IL-1B inflam inh inactive and RORgamma inh inactive.
For Cc1cc(/C=C2/C(=O)NC(=O)N(Cc3ccco3)C2=O)c(C)n1-c1ccccc1 the results were VP16 counter inactive, TDP1 cell CPT inactive, ELG1 DNA repair inactive, DT40 TDP1 no CPT inactive, IL-1B inflam inh inactive and RORgamma inh inconclusive.
`C/C1=C\[C@@H](C)C/C=C/[C@H]2[C@@H]3O[C@]3(C)[C@@H](C)[C@H]3[C@H](Cc4c[nH]c5ccccc45)NC(=O)[C@]32C(=O)/C=C/C(=O)[C@@H]1O` gave VP16 counter 11.2µM, TDP1 cell CPT 0.146µM, ELG1 DNA repair inconclusive, DT40 TDP1 no CPT 0.146µM, IL-1B inflam inh -105.0 and RORgamma inh 5.62µM.
For CN1CCN(c2csc3ccc(F)cc3c2=O)CC1 the results were TDP1 cell CPT inactive and DT40 TDP1 no CPT inactive.
Screening CCOC(=O)c1c(C)n(Cc2ccccc2)c2ccc(OCC(O)Cn3nc(C)cc3C)cc12 (stereo unspecified) returned VP16 counter inactive, TDP1 cell CPT inconclusive, ELG1 DNA repair 20.6µM, DT40 TDP1 no CPT inconclusive, IL-1B inflam inh inconclusive and RORgamma inh inactive.
`COc1cc2nc(CN3CC=C(c4ccccc4)CC3)[nH]c(=O)c2cc1OC` gave TDP1 cell CPT inconclusive, DT40 TDP1 no CPT 18.4µM and IL-1B inflam inh inactive.
Screening Cc1cccc(Cc2cnc[nH]2)c1C returned TDP1 cell CPT inactive and DT40 TDP1 no CPT inactive.
For O=c1[nH]c(=O)n(-c2ccccc2)c(O)c1/C=C1/C(c2ccccc2)=Nc2ccccc21 the results were VP16 counter inconclusive, TDP1 cell CPT 2.06µM, ELG1 DNA repair inactive, DT40 TDP1 no CPT 2.31µM, IL-1B inflam inh inactive and RORgamma inh inactive.
For CC=C(C)C1(CCC)C(=O)NC(=S)NC1=O the results were TDP1 cell CPT inactive, DT40 TDP1 no CPT inactive and IL-1B inflam inh inactive.
For O=C1C=CC(=O)C2C1C1(Cl)C(Cl)=C(Cl)C2(Cl)C1(Cl)Cl (stereo unspecified) the results were TDP1 cell CPT inconclusive, DT40 TDP1 no CPT inconclusive and IL-1B inflam inh -103.2.

Screening results deposited in PubChem by National Center for Advancing Translational Sciences (NCATS).
